CYP2C19 act – human CYP2C19 activators, primary screen, biochemical, luminescence | Cytochrome P450 2C19 (Homo sapiens), P33261 | recombinant CYP2C19, luciferin-H EGE luminescence; active compounds read high; 0 = fully inhibited enzyme, 1 = untreated enzyme | activation factor at 5 µM | 96,000 tested, under 10 active;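 active = activation factor of at least 2 at 5 µM in the primary screen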;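 also: 0 = wells with 2.5 mM tranylcypromine and 1 = vehicle-only wells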
sEH inh – soluble epoxide hydrolase inhibitors, primary screen, biochemical, human sEH; recombinant human sEH enzymatic activity assay; Bifunctional epoxide hydrolase 2 (Homo sapiens), P34913; inhibition, % at 2 µM; actives 0.34% (n = 91,000); AID 707, 2007; in the data active = inhibition above about 80%
sEH activator – soluble epoxide hydrolase activators, primary screen, biochemical, human sEH | Bifunctional epoxide hydrolase 2 (Homo sapiens), P34913 | purified human sEH enzymatic activity, activator screen | activation, % at 2 µM | actives 0.04% (n = 91,000) | AID 717, 2007; in the data active = activation above about 37%
CYP2C9 activ – human CYP2C9 activators, primary screen, biochemical, luminescence; recombinant CYP2C9, luciferin-H conversion; active compounds read high; factor 1 = untreated enzyme, 0 = blocked; activation factor at 5 µM; actives 1.4% (n = 96,000);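 active = activation factor of 2 or more for CYP2C9 at a 5 µM dose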;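 also: 0 = sulfaphenazole-blocked wells and 1 = vehicle-only wells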
Target sequence (P11712 whole entry, looked up): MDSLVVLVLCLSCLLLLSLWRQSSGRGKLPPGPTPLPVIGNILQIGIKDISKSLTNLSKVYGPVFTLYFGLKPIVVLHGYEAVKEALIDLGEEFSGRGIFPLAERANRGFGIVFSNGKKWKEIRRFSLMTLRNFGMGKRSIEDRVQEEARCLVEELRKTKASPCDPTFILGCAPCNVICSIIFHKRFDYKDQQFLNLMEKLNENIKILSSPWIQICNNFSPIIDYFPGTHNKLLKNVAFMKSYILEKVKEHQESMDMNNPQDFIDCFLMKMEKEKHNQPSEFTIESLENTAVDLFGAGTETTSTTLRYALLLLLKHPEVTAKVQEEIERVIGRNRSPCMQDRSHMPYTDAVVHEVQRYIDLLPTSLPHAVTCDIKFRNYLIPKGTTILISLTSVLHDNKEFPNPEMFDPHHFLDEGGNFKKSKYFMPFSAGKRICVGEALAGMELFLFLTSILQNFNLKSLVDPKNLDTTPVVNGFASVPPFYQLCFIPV
CYP2C19 inh – blockers of cytochrome P450 2C19 activity – biochemical, luminescence, ADME assay, primary screen. P33261. CYP2C19 Supersomes, luciferin-H EGE luminescence, 30 min. inhibition, % at 5 µM. actives 21% (n = 96,000). AID 778, 2007;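 active = CYP2C19 inhibition above a set limit at 5 µM in the primary screen, cut at about 50% in these data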;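 also: plate controls were negative control wells for no effect and 2.5 mM tranylcypromine positive control for full effect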
CYP2C9 inh – blockers of cytochrome P450 2C9 activity – biochemical, luminescence, ADME assay, primary screen | P11712 | CYP2C9 Supersomes, luciferin-H conversion | inhibition, % at 5 µM | actives 20% (n = 96,000) | AID 777, 2007;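 active = blocking of liver enzyme CYP2C9 beyond about 50% at 5 µM, limit read from the data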
* hit, by the source's call; nt = no result shown. Most compounds without a hit are left out; they make up all but 27% or so of the library.

SMILES	CYP2C19 act	sEH inh	sEH activator	CYP2C9 activ	CYP2C19 inh	CYP2C9 inh
NC(=O)CSc1nnc(Cc2csc(Nc3ccccc3)n2)n1Cc1ccccc1	0.3	5.5	-6.7	0.5	65.6*	48.9
Cc1ccc(C(C)C)cc1C(=O)CC1(O)C(=O)N(C)c2ccccc21 (centres undefined)	0.3	3.5	-3.4	0.4	66.4*	59.2*
Fc1ccc(OCc2nc(-c3ccc(Br)o3)no2)c(F)c1	0.1	4.2	-6.6	0.7	94.4*	27.4
Fc1cccc(CSc2nc3ncccc3[nH]2)c1	0.5	2.3	-4.9	0.7	46.5	28.7
Cc1ccc(NC(=O)N(CCCN2CCOCC2)Cc2cc3cc4c(cc3[nH]c2=O)OCO4)cc1	0.8	2.5	-2.2	0.9	16.2	9.0
O=C(CSc1ccc2c(c1)OCCO2)Nc1ccc2c(c1)OCO2	0	26.5	-25.5	0.1	99.6*	92.4*
N#Cc1cccc(-c2nnc(SCc3ccccc3C#N)o2)c1	0.7	nt	nt	1.1	27.3	-14.3
COc1ccc(C(=O)/C=C(\C)Nc2ccc3c(c2)OCO3)cc1	0.9	2.1	-1.5	0.9	11.3	5.0
CCOc1ccccc1C1C2C(=O)N(c3ccccc3)C(=O)C2ON1c1ccccc1 (centres undefined)	0.8	-19.3	17.7	0.5	20.8	50.7*
Cc1cc(C(=O)NNC(=S)NC(C)c2ccccc2)c2ccccc2n1 (centres undefined)	1	2.4	-5.0	0.4	-3.7	55.4*
Cc1ccc(CNC(=O)[C@@H]2CCC(=O)N2Cc2ccco2)cc1	0.7	-6.4	3.5	1	32.5	3.9
O=C(C1CCCO1)N1CCN(Cc2c(O)ccc3ccccc23)CC1 (centres undefined)	0.6	8.6	-6.9	1	39.2	0.9
O=C(Nc1ccc(S(=O)(=O)Nc2ncccn2)cc1)c1ccc(Br)s1	1	-2.9	0.8	0.8	-0.3	17.8
CC(C(=O)NCC1CCCO1)n1cccc1C(=O)c1ccccc1 (centres undefined)	0.9	-3.1	1.7	0.9	11.1	8.3
CS(=O)(=O)N(CC(=O)NCc1ccc2c(c1)OCO2)c1ccc(Cl)cc1	0.6	5.9	-5.5	0.9	41.0	12.3
Cc1onc(-c2ccccc2)c1C(=O)Nc1nc2c(s1)C(=O)CC(C)(C)C2	0.9	-3.6	7.4	0.5	5.2	54.3*
Cc1ccc(C2CC(c3ccccc3)=NN2C(=S)Nc2ccccc2)o1 (centres undefined)	0.7	7.0	-5.8	0.4	33.8	56.0*
O=C(NCc1cccs1)C1CCC(CNS(=O)(=O)c2cccc3nsnc23)CC1 (centres undefined)	0.9	74.0	-74.7	0.9	9.1	14.4
CCOC(=O)c1c(C)n(C)c2ccc(OCC(N)=O)cc12	1	1.0	-1.3	0.7	4.1	33.7
Cc1ccc(/C=N\NC(=O)c2cc(OCC(F)(F)F)ccc2OCC(F)(F)F)cc1	1	nt	nt	0.8	4.1	20.6
COc1ccccc1CC1(C)NC(=O)N(CC(=O)N2CCc3ccccc3C2)C1=O (centres undefined)	0.9	-2.6	1.2	0.3	12.4	70.0*
Cc1ccc(S(=O)(=O)NCCSc2nnc(N)s2)cc1	0	-0.3	5.7	2*	95.5*	-99.4
Cc1cc(C)c(S(=O)(=O)N2CCN(c3ccc([N+](=O)[O-])c(NCC4CCCO4)c3)CC2)c(C)c1 (centres undefined)	0.6	-0.5	2.9	0.4	36.0	56.1*
O=C(N1CCN(Cc2ccc3c(c2)OCO3)CC1)C12CC3CC(CC(C3)C1)C2	0.3	nt	nt	0.5	65.7*	50.0*
O=S(=O)(NCc1cccnc1)c1ccccc1	0.8	-4.5	2.6	1.1	16.2	-5.4
O=C(NCc1ccccc1)c1ccc(-c2ccc(F)cc2)o1	0.5	7.6	-10.1	0.4	54.9*	55.5*
CCSCc1nnc(SCC(=O)Nc2nc3ccccc3s2)n1C	0.8	4.0	-4.3	0.4	18.1	63.2*
CCCC(c1nnnn1Cc1cccs1)N1CCN(c2ccc(OC)cc2)CC1 (centres undefined)	0.6	-3.9	6.1	0.6	41.6	35.3
CCC(C)N1CC(O)=C(c2nc3ccccc3[nH]2)C1=N (centres undefined)	0.2	-15.2	19.9	0.6	84.3*	37.7
COC(=O)Cn1c(C)c(C(C)=O)c(C(C)=O)c1C	1.1	-14.1	15.8	1.2	-10.8	-15.1
